{"source": "patent US20160355875", "about": "“METHODS AND KITS FOR DETECTING NUCLEIC ACID SEQUENCES OF INTEREST USING DNA-BINDING PROTEIN DOMAIN” (CELLECTIS, published 2016)", "binders": {"B1": {"name": "pray SEQ 6 :bait (dsDNA)", "DNA 1": "CATGGTTTATGGTTACTTATGG", "DNA 2": "GTACAAAAAAGCAGTCGACTAGGGATAACAGGGTAATTATATAAACCTAACCCTCTTAGCATGAAGGTACCATAAGTAACCATAAACAATG"}}, "target": "T1, TALE RAGT2-Renila luciferase fusion (pCLS24992) (artificial, UniProt P14727 SEQ:21-699)", "T1 chain": "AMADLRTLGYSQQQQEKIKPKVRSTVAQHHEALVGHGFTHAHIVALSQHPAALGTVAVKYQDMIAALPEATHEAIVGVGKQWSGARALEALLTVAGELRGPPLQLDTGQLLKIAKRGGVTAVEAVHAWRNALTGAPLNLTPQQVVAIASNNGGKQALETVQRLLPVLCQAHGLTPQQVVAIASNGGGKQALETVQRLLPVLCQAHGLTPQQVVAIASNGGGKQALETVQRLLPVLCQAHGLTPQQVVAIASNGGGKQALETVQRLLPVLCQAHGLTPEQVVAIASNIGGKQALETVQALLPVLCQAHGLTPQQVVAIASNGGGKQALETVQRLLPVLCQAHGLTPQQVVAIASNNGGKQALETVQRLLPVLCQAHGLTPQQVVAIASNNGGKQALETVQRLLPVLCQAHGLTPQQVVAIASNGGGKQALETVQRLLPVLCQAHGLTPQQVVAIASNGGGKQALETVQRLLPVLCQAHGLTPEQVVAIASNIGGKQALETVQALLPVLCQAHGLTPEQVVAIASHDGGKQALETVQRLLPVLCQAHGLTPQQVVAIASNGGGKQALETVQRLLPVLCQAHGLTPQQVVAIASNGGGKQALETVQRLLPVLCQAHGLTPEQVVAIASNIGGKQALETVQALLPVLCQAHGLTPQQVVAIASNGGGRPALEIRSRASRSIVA", "test": "mutation at T0 reduces luminescence by more than 60%; capture plus TALE binding", "conditions": "tags: N-terminal His tag, C-terminal Renilla luciferase fusion; deltaN152 N-terminal domain, C11 C-terminal truncation; expressed in E. coli; label: biotin on bait; mismatched duplex", "method": "Different ssDNA targets (SEQ ID NO 6-20) harboring unique or multiple mutations with respect to the ssDNA wild type pray (SEQ ID NO 5, 10 pmol) were synthesized and used to assess the specificity of TALE RAGT2-Renila detector system. We first studied the effect of increasing amount of mutation within the ssDNA target on the luminescence of TALE RAGT2-Renila according to the detection protocol described earlier. Briefly, 10 pmol of ssDNA wild type or mutated were incubated with the ssDNA biotinylated pray already immobilized on the streptavidine coated plate. The mixture was heated and allow to cool down to RT. After washing the well with high and low salt containing TBST buffers, an excess of TALE RAGT2-Renila was added to the well (^{˜}300 pmol total), the unbound was then removed by two low salt buffer washing steps and the reaction mixture was added to determine luminescence. The luminescence obtained for each of the ssDNA prays used is illustrated in FIG. 20."}
{"binder": "B1", "values": [{"measurement": "binding signal", "value": "< 40 % of WT"}]}
